In PubChem BioAssay (EPA / NIEHS) one finds outcome and AC50 data, which are given here for three molecules.

Activity calls are given as the source filed them. The calls were made as follows: active = hit-call score of the fitted dose curve at least 0.9, where 1 is the maximum; inactive = score below 0.9.

Holding throughout (conditions): mRNA level, 48 h; actives raise or lower the signal
Read-out in assay [1]: Paternally Expressed 10 (PEG10), PEG10 (gene 23089)
Description: LTEA_HepaRG_PEG10: Life Technologies and Expression Analysis (LTEA) Assay for Paternally Expressed 10 (PEG10) using HepaRG (AID 2283520). The gist of the method: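 Human HepaRG cultures are dosed for 48 h across an eight-point half-log series starting at 100 uM, with 0.5% DMSO as vehicle and baseline. Gain or loss of PEG10 transcript is measured by qRT-PCR and fitted in both directions.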

Read-out in assay [2]: Nuclear factor NF-kappa-B p105 subunit (Homo sapiens) (UniProt P19838)
Briefly: LTEA_HepaRG_NFKB1: Life Technologies and Expression Analysis (LTEA) Assay for Nuclear Factor Kappa B Subunit 1 (NFKB1) using HepaRG (AID 2283521).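 As to outcome: differentiated human HepaRG liver cells in serum-free induction medium; TaqMan qRT-PCR transcript normalised to ACTB GAPDH and POLR2A housekeeping genes.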 The gist of the method: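 HepaRG, 48 h exposure; 8-pt half-log series from 100 uM in 0.5% DMSO; duplicates. Readout: NFKB1 mRNA by qRT-PCR (Fluidigm arrays), housekeeping-normalized. Gain/loss fit vs DMSO baseline.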

Read-out in assay [3]: Protein phosphatase 2A (PPP2R4), PTPA (gene 5524)
Description: LTEA_HepaRG_PPP2R4: Life Technologies and Expression Analysis (LTEA) Assay for Protein phosphatase 2A (PPP2R4) using HepaRG (AID 2283522). In short, it runs like this: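 Cells were plated, cultured 48 h, switched to serum-free induction medium, then dosed for 48 h (8 points, max 100 uM, 0.5% DMSO). RNA was isolated and PPP2R4 expression measured by TaqMan qRT-PCR.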

Read-out in assay [4]: Phosphatase and tensin (PTEN), PTEN (gene 5728)
Description: LTEA_HepaRG_PTEN: Life Technologies and Expression Analysis (LTEA) Assay for Phosphatase and tensin (PTEN) using HepaRG (AID 2283523). In short, it runs like this: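 HepaRG, 48 h exposure, 8-pt half-log series from 100 uM top, 0.5% DMSO vehicle, duplicates. Readout: Fluidigm qRT-PCR of PTEN transcript; housekeeping normalization (ACTB, GAPDH, POLR2A). Gain or loss fitted relative to DMSO baseline.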

Read-out in assay [5]: solute carrier (SLC22A1), SLC22A1 (gene 6580)
Briefly: LTEA_HepaRG_SLC22A1: Life Technologies and Expression Analysis (LTEA) Assay for solute carrier (SLC22A1) using HepaRG (AID 2283524). In short, it runs like this:
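qRT-PCR readout (TaqMan, Fluidigm arrays) of SLC22A1 transcript, normalized to three housekeeping genes; bidirectional curve fit relative to 0.5% DMSO vehicle. Differentiated human HepaRG cells, 48 h chemical exposure, top concentration 100 uM, half-log steps, eight points.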

Read-out in assay [6]: Pyruvate Dehydrogenase Kinase 4 (PDK4), PDK4 (gene 5166)
Description: LTEA_HepaRG_PDK4: Life Technologies and Expression Analysis (LTEA) Assay for Pyruvate Dehydrogenase Kinase 4 (PDK4) using HepaRG (AID 2283525). The gist of the method: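 HepaRG (human liver line), 48 h chemical exposure, 8-pt half-log CRC top 100 uM, 0.5% DMSO vehicle, duplicates. Readout: TaqMan qRT-PCR of PDK4 mRNA, housekeeping-normalized; gain/loss fit relative to DMSO baseline.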

Read-out in assay [7]: NAD(P)H dehydrogenase [quinone] 1 (NQO1), NQO1 (gene 1728)
Briefly: LTEA_HepaRG_NQO1: Life Technologies and Expression Analysis (LTEA) Assay for NAD(P)H dehydrogenase [quinone] 1 (NQO1) using HepaRG (AID 2283526). The gist of the method: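 Transcript induction or suppression is quantified by qRT-PCR in human HepaRG liver cells dosed for 48 hours. Eight half-log concentrations topping at 100 uM are used, with 0.5% DMSO as vehicle and baseline.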

Read-out in assay [8]: Nuclear factor erythroid 2-related factor 2 (Homo sapiens) (UniProt Q16236)
Briefly: LTEA_HepaRG_NFE2L2: Life Technologies and Expression Analysis (LTEA) Assay for Nuclear factor erythroid 2-related factor 2 (NFE2L2) Transcription Factor using HepaRG (AID 2283527).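 As to outcome: TaqMan qRT-PCR transcript level normalised to ACTB GAPDH and POLR2A housekeeping genes.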 In short, it runs like this: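 HepaRG, 48 h dosing, 8-pt half-log series from 100 uM in 0.5% DMSO, duplicates. Read-out: NFE2L2 mRNA by qRT-PCR (ACTB/GAPDH/POLR2A normalization). Bidirectional curve fit vs DMSO baseline.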

Read-out in assay [9]: succinate dehydrogenase complex iron sulfur subunit B (SDHB), SDHB (gene 6390)
Description: LTEA_HepaRG_SDHB: Life Technologies and Expression Analysis (LTEA) Assay for succinate dehydrogenase complex iron sulfur subunit B (SDHB) using HepaRG (AID 2283528). The gist of the method: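 Readout is SDHB transcript level by qRT-PCR, normalised to three housekeeping genes and fitted bidirectionally against 0.5% DMSO vehicle. Human HepaRG cells were treated for 48 h at up to 100 uM.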

Read-out in assay [10]: solute carrier (SLCO1B1), SLCO1B1 (gene 10599)
Description: LTEA_HepaRG_SLCO1B1: Life Technologies and Expression Analysis (LTEA) Assay for solute carrier (SLCO1B1) using HepaRG (AID 2283530). The gist of the method:
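HepaRG, serum-free induction medium, 48 h dosing, 8-pt half-log from 100 uM, 0.5% DMSO vehicle, duplicates. Readout: SLCO1B1 mRNA, qRT-PCR, ACTB/GAPDH/POLR2A normalization; up or down fit vs DMSO.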

Read-out in assay [11]: sulfotransferase 2A1 (SULT2A1), SULT2A1 (gene 6822)
Briefly: LTEA_HepaRG_SULT2A1: Life Technologies and Expression Analysis (LTEA) Assay for sulfotransferase 2A1 (SULT2A1) using HepaRG (AID 2283531). The gist of the method: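 Transcript levels of SULT2A1, quantified by qRT-PCR and normalized to three housekeeping genes, serve as the readout. Human HepaRG cultures receive test chemicals for 48 h at up to 100 uM in half-log steps, with 0.5% DMSO vehicle.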

Read-out in assay [12]: Transforming Growth Factor (TGFA), TGFA (gene 7039)
Description: LTEA_HepaRG_TGFA: Life Technologies and Expression Analysis (LTEA) Assay for Transforming Growth Factor (TGFA) using HepaRG (AID 2283532). The gist of the method: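 qRT-PCR read-out of TGFA transcript, normalized to three housekeeping genes, fitted bidirectionally against 0.5% DMSO baseline. Human HepaRG cultures received chemicals for 48 h at eight half-log concentrations, top 100 uM.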

Read-out in assay [13]: Transforming Growth Factor (TGFB1), TGFB1 (gene 7040)
Description: LTEA_HepaRG_TGFB1: Life Technologies and Expression Analysis (LTEA) Assay for Transforming Growth Factor (TGFB1) Transporter using HepaRG (AID 2283533). The gist of the method: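 HepaRG, 48 h post-plating, switched to serum-free induction medium; chemicals 100 uM top, half-log, 8 pts, 0.5% DMSO, dup; 48 h exposure; RNA → Fluidigm TaqMan qRT-PCR; norm ACTB/GAPDH/POLR2A; bidirectional fit vs DMSO.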

Read-out in another assay: TIMP1, TIMP1 (gene 7076)
Description: LTEA_HepaRG_TIMP1: Life Technologies and Expression Analysis (LTEA) Assay for TIMP1 using HepaRG (AID 2283534). In short, it runs like this: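 Readout is TIMP1 mRNA level measured by qRT-PCR and normalized to three housekeeping genes. Human HepaRG cells were treated for 48 h in duplicate at eight concentrations up to 100 uM (0.5% DMSO); gain or loss fitted against DMSO.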

Read-out in assay [14]: Tumor necrosis factor receptor 1 (TNFRSF1A), TNFRSF1A (gene 7132)
Briefly: LTEA_HepaRG_TNFRSF1A: Life Technologies and Expression Analysis (LTEA) Assay for Tumor necrosis factor receptor 1 (TNFRSF1A) using HepaRG (AID 2283535). In short, it runs like this:
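Read-out is TNFRSF1A transcript level by TaqMan qRT-PCR, normalized to three housekeeping genes, scored as gain or loss of signal versus 0.5% DMSO. Human HepaRG cells received test chemicals for 48 h at up to 100 uM (half-log series).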

Read-out in assay [15]: Thyroid Hormone Responsive (THRSP), THRSP (gene 7069)
Description: LTEA_HepaRG_THRSP: Life Technologies and Expression Analysis (LTEA) Assay for Thyroid Hormone Responsive (THRSP) using HepaRG (AID 2283536). The gist of the method:
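qRT-PCR read-out (Fluidigm TaqMan), housekeeping-normalized (ACTB/GAPDH/POLR2A). HepaRG, 48 h chemical exposure, 8-pt half-log series from 100 uM in 0.5% DMSO, duplicates. Bidirectional curve fit vs 0.5% DMSO baseline.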

Read-out in assay [16]: Cellular tumor antigen p53 (Homo sapiens) (UniProt P04637)
Description: LTEA_HepaRG_TP53: Life Technologies and Expression Analysis (LTEA) Assay for Tumor Protein P53 (TP53) using HepaRG (AID 2283537). The gist of the method: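 Read-out is TP53 transcript level by microfluidic qRT-PCR, normalised to three housekeeping genes and fitted bidirectionally against DMSO. Human HepaRG cells received compounds for 48 h, highest concentration 100 uM.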

Read-out in assay [17]: UDP glucuronosyltransferase (UGT1A1), UGT1A1 (gene 54658)
Briefly: LTEA_HepaRG_UGT1A1: Life Technologies and Expression Analysis (LTEA) Assay for UDP glucuronosyltransferase (UGT1A1) using HepaRG (AID 2283538). The gist of the method:
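Cells are plated, cultured 48 h, switched to serum-free induction medium, then dosed 48 h at eight concentrations (max 100 uM, 0.5% DMSO). RNA is isolated and UGT1A1 expression measured by qRT-PCR; changes versus DMSO are fitted in both directions.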

Read-out in assay [18]: UDP glucuronosyltransferase (UGT1A6), UGT1A6 (gene 54578)
Briefly: LTEA_HepaRG_UGT1A6: Life Technologies and Expression Analysis (LTEA) Assay for UDP glucuronosyltransferase (UGT1A6) using HepaRG (AID 2283539). The gist of the method:
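HepaRG, 48 h post-plating switch to serum-free induction medium; chemical 48 h, 100 uM top, half-log x8, duplicate, 0.5% DMSO. Phenobarbital 1mM induction control. UGT1A6 mRNA by TaqMan qRT-PCR; gain/loss fit vs DMSO.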

Read-out in assay [19]: Signal transducer and activator of transcription 3 (Homo sapiens) (UniProt P40763)
Description: LTEA_HepaRG_STAT3: Life Technologies and Expression Analysis (LTEA) Assay for Signal transducer and activator of transcription (STAT3) using HepaRG (AID 2283529). In short, it runs like this: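 HepaRG, 48 h exposure, 8-pt half-log series (top 100 uM), 0.5% DMSO vehicle, duplicates. Readout: STAT3 transcript by Fluidigm qRT-PCR, housekeeping-normalized; bidirectional fit vs DMSO baseline.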

Chain of Nuclear factor NF-kappa-B p105 subunit (Homo sapiens) (P19838 whole entry, looked up): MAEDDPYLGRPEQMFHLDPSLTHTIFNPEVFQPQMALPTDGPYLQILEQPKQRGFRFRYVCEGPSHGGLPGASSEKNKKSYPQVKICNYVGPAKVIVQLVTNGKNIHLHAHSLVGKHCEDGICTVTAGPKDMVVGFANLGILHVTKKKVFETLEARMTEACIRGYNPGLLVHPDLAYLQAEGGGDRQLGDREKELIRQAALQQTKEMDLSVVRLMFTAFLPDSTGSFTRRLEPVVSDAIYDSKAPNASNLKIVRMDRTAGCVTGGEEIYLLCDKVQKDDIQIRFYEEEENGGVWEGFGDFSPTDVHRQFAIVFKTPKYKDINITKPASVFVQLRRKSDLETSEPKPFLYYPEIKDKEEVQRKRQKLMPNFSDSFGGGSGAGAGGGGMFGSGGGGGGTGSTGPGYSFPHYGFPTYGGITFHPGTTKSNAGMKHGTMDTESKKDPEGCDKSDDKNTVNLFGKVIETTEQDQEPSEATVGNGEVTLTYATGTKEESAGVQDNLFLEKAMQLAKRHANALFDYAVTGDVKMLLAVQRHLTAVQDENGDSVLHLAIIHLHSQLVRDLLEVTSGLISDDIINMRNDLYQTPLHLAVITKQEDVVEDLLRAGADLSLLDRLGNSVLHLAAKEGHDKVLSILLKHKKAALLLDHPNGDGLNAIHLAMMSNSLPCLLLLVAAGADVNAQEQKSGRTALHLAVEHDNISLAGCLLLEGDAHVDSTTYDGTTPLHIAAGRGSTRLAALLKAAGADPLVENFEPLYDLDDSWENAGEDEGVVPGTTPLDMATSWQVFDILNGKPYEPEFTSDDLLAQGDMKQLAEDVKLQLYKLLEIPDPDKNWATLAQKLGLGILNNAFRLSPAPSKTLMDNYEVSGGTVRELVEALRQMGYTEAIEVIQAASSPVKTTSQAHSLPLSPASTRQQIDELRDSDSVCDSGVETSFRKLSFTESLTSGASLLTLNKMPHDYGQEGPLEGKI
Chain of Cellular tumor antigen p53 (Homo sapiens) (P04637 whole entry, looked up): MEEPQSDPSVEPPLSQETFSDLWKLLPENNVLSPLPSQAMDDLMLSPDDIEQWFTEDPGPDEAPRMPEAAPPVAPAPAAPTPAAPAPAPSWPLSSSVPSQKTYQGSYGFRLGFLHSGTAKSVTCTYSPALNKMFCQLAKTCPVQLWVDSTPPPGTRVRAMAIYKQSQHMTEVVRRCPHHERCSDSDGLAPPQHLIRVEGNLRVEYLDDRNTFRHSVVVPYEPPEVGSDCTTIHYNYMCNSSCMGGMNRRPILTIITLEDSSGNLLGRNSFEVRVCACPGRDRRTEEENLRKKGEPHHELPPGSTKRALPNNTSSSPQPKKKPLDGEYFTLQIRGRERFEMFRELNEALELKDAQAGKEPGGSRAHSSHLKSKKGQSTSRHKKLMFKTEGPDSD
Chain of Nuclear factor erythroid 2-related factor 2 (Homo sapiens) (Q16236 whole entry, looked up): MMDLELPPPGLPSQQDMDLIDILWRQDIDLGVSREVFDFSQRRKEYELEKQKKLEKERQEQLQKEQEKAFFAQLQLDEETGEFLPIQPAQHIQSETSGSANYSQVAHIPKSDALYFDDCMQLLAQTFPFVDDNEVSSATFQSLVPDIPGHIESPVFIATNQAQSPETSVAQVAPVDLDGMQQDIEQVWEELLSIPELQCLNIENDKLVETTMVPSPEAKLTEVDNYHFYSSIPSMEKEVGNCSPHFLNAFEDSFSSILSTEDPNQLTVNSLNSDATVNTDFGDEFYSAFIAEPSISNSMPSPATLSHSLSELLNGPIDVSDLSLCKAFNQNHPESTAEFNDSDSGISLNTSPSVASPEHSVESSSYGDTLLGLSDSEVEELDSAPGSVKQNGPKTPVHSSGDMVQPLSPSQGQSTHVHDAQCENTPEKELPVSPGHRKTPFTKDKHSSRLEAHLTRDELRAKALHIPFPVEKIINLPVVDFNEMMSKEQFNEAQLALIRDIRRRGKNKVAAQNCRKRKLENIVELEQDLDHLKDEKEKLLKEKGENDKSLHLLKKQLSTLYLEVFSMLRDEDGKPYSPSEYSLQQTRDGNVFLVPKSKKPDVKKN
Chain of Signal transducer and activator of transcription 3 (Homo sapiens) (P40763 whole entry, looked up): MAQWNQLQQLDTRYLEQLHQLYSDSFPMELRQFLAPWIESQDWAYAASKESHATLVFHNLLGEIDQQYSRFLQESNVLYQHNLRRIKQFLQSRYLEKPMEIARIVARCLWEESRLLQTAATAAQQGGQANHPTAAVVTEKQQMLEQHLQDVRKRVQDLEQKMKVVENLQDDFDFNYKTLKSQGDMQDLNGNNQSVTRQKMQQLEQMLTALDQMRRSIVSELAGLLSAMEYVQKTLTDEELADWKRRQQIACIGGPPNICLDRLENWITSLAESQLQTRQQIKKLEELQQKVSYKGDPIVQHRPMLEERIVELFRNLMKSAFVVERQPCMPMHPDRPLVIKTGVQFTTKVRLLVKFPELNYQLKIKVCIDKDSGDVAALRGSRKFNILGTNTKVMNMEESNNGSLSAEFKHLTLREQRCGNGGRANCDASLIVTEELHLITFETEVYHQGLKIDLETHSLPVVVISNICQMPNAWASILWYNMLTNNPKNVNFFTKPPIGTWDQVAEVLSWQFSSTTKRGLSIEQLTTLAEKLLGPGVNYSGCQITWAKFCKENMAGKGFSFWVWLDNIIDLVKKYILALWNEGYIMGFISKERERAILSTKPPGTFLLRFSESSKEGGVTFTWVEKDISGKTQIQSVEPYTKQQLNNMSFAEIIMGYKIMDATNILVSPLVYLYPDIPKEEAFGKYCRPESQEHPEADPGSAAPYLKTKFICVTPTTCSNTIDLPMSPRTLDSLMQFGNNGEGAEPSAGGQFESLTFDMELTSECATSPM

Regarding `Clc1cc(Cl)c2c(c1)N=C1CCCCCN1C2`, the call in [1], in assay [2], in assay [3], in assay [4], in assay [5] and in assay [7] was inactive. Further, the outcome in assay [8], in assay [9], in assay [10], in assay [11], in [12] and in assay [13] was inactive. The outcome in the assay with TIMP1, TIMP1 (gene 7076) was “inactive”; in assay [14], “inactive”; in [15], “inactive”; in [16], “inactive”; in [17], “inactive”; in assay [18] it was “inactive”. Besides, the AC50 in assay [6] is 12.6 µM (active).

On to `Cc1cccc2ccccc12`, for which the call in assay [1], in [2], in assay [3], in [4], in [5] and in assay [7] was inactive. In addition, the result in [8], in [9], in [19], in [10], in assay [11] and in [12] was inactive. Besides, the outcome in assay [13] is “inactive”; with TIMP1, TIMP1 (gene 7076), “inactive”; in [14], “inactive”; in [15], “inactive”; in assay [16], “inactive”; in [17], “inactive”. Moreover, the molecule was classed as inactive in [18].

Consider `CCN(CC)C(=O)c1cc(S(=O)(=O)Cc2ccccc2)c(N2CCC(c3ccccc3)CC2)cc1N(CC)CCN(C)C`, for which the outcome in assay [1], in [3], in [5], in [6], in [9] and in [19] was inactive. Also, the outcome in [13] is “inactive”; with TIMP1, TIMP1 (gene 7076), “inactive”. The AC50 in [2] was 28.1 µM (active); in assay [4], 22.9 µM (active); in assay [8], 29.1 µM (active); in [10], 33.3 µM (active); in assay [11], 32.6 µM (active); in assay [12], 27.9 µM (active). Besides, the AC50 in assay [14] is 30.1 µM (active); in assay [15], 6.01 µM (active); in assay [16], 30.7 µM (active); in [17] it was 19 µM (active); in assay [18] it was 30 µM (active).

What is called AC50 is the concentration giving half of the maximal activity seen.
